In test [1] the target is Tyrosine-protein kinase SYK (Homo sapiens) (UniProt P43405). Conditions: at 10 µM.
Test [2] deals with T1, Mitogen-activated protein kinase kinase kinase 7 (Homo sapiens) (UniProt O43318).
T1 sequence (whole entry): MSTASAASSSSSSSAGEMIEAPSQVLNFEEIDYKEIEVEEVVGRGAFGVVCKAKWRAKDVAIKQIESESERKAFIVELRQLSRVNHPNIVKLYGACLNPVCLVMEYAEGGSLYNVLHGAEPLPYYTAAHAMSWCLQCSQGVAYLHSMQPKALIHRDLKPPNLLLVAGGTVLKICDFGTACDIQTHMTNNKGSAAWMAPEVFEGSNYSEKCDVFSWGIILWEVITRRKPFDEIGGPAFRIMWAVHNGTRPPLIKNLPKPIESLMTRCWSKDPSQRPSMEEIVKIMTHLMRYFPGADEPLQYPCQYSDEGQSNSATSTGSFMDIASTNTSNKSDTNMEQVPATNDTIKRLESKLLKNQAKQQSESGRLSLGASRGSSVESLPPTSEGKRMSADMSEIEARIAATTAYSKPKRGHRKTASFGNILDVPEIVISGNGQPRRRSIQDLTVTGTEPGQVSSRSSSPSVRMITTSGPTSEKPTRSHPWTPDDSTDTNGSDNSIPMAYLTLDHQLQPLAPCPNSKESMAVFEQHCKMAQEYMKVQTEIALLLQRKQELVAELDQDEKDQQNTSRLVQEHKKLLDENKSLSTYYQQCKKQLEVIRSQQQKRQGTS
As to conditions: at 1 µM.

Test [3] addresses T1, Mitogen-activated protein kinase kinase kinase 7 (Homo sapiens). As to conditions: at 10 µM.
Test [4] addresses T2, Serine/threonine-protein kinase TAO1 (Homo sapiens) (UniProt Q7L7X3).
T2 sequence (whole entry): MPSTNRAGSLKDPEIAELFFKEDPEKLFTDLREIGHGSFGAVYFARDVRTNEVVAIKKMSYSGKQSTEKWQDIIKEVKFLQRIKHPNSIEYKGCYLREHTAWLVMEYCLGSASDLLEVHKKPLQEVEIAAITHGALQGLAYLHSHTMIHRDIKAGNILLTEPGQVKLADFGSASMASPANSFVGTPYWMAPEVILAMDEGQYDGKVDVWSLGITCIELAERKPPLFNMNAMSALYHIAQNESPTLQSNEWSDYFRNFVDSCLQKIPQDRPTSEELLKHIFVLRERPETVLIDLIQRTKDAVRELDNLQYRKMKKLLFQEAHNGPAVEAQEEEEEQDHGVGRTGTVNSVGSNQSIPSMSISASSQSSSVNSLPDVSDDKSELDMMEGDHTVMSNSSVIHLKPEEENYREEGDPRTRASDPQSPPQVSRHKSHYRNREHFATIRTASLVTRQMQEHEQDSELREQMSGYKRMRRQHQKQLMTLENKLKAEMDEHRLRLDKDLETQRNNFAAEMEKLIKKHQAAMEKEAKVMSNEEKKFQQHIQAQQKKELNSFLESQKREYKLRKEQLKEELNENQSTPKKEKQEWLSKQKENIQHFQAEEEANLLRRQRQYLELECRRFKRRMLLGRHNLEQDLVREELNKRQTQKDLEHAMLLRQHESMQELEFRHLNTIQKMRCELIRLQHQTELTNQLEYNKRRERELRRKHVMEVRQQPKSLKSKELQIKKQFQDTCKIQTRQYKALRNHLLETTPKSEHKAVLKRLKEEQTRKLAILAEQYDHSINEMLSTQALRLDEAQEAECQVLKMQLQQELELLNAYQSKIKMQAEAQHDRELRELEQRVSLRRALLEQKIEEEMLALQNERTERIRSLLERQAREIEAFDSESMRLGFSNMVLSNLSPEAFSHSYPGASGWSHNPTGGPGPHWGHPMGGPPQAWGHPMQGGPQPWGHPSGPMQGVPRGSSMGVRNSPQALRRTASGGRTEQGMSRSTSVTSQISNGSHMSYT
Conditions: at 1 µM.

Test [5] has as its target T2, Serine/threonine-protein kinase TAO1 (Homo sapiens). Conditions: at 10 µM.
In test [6] the target is T3, Serine/threonine-protein kinase TAO2 (Homo sapiens) (UniProt Q9UL54).
T3 sequence (whole entry): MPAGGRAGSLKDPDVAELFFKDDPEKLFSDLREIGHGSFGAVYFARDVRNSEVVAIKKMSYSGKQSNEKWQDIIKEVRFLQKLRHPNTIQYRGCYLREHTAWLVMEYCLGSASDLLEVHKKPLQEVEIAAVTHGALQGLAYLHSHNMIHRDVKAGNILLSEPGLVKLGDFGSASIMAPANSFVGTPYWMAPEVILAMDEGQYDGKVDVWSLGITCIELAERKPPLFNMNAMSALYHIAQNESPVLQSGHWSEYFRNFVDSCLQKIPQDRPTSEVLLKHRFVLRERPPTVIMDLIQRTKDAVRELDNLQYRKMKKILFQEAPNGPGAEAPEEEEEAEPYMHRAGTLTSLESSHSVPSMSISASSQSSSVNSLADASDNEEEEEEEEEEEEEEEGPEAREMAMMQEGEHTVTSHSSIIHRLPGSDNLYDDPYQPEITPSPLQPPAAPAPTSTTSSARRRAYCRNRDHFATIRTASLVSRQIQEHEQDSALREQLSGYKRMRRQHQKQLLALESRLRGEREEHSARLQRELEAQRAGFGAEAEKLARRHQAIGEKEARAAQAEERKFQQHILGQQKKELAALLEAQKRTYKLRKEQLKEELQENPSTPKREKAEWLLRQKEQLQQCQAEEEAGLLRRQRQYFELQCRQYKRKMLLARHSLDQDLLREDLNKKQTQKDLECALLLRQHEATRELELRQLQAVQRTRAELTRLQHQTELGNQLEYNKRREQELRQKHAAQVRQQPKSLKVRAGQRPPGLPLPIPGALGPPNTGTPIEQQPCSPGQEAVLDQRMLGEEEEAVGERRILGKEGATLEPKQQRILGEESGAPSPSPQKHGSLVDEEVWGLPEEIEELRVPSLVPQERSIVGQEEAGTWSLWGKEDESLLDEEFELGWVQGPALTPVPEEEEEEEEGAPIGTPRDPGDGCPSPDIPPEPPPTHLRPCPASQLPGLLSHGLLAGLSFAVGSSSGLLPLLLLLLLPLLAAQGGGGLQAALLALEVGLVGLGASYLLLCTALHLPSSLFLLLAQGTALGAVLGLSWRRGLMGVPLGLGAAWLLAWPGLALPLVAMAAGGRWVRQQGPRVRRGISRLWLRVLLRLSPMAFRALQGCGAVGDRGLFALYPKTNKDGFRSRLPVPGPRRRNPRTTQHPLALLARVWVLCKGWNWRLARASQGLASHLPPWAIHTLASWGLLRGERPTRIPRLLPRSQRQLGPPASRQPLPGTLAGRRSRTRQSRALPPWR
As to conditions: at 1 µM.

Test [7] addresses T3, Serine/threonine-protein kinase TAO2 (Homo sapiens). Conditions: at 10 µM.
In test [8] the target is T4, Serine/threonine-protein kinase TAO3 (Homo sapiens) (UniProt Q9H2K8).
T4 sequence (whole entry): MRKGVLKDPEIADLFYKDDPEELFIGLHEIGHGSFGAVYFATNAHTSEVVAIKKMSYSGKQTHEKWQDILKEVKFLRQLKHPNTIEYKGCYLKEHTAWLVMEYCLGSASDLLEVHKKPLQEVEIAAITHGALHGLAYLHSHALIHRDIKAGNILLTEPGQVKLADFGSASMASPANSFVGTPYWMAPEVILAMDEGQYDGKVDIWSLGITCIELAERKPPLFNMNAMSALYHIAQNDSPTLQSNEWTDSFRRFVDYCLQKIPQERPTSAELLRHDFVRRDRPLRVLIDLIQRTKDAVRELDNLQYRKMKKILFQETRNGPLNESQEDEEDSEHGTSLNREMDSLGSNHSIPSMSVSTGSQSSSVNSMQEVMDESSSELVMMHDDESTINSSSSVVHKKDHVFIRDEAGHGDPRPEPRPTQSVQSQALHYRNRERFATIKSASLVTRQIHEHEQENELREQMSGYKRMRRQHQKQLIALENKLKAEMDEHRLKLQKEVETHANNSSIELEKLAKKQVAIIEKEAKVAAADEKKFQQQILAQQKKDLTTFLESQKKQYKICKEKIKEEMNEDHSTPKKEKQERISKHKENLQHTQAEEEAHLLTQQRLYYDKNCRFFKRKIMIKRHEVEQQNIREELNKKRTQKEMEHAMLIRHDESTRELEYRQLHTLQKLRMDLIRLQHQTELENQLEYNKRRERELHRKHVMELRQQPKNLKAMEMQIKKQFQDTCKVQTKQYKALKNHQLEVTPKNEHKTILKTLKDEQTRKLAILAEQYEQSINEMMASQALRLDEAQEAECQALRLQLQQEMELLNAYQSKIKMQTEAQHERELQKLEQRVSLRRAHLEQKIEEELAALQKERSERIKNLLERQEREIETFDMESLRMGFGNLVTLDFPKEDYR
As to conditions: at 1 µM.

The target in test [9] is T4, Serine/threonine-protein kinase TAO3 (Homo sapiens). As to conditions: at 10 µM.
The target of test [10] is T5, Serine/threonine-protein kinase TBK1 (Homo sapiens) (UniProt Q9UHD2).
T5 sequence (whole entry): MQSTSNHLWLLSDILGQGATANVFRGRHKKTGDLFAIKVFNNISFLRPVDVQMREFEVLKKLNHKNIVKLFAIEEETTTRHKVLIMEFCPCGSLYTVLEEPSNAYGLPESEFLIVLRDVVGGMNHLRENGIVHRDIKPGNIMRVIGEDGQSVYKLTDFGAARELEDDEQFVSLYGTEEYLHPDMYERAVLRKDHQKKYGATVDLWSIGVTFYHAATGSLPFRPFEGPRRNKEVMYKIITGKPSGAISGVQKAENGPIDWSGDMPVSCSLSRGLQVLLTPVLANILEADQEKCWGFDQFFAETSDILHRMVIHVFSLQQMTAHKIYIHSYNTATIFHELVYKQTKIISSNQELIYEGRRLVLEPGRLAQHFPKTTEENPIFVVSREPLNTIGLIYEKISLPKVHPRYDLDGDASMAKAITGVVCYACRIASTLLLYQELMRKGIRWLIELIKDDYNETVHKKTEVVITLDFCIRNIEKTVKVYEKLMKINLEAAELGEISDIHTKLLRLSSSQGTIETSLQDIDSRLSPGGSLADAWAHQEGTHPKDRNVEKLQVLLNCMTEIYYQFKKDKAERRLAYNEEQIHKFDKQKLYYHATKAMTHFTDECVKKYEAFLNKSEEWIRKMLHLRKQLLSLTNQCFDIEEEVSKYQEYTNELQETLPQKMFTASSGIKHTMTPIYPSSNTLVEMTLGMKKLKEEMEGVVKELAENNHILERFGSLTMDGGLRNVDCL
As to conditions: at 1 µM.

Regarding `N#C/C(=C(\N)Sc1ccc(N)cc1)c1ccccc1C(F)(F)F`, the residual activity in [1] is 78%; in [2] it was 101%; in test [3], 85%; in [4], 89%; in test [5] it was 99%; in test [6], 102%. In addition, the residual activity in test [7] was 104%; in test [8], 99%; in test [9], 91%; in [10], 31%.

The values are drawn from ChEMBL document CHEMBL2218924, “A broad activity screen in support of a chemogenomic map for kinase signalling research and drug discovery” (Biochem J, 2013).
